# Screens as filed in PubChem BioAssay.
# A selection: hits, their analogues and other compounds. The true share with any hit is near 3.6%.
# ERa coact pot = ER-alpha (human) coactivator binding potentiation. P03372. TR-FRET ERalpha-LBD/SRC-Cy5 coactivator binding, 2 h; 100 = basal binding, no effect. coactivator binding (% of control), % at 25.6 µM. 1.3% of 86,000 active; in the data active = activity above about 200%;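 note: binding measured in presence of low estradiol as agonist stimulus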
# Target sequence (P03372 whole entry, looked up, the tested form may be a part): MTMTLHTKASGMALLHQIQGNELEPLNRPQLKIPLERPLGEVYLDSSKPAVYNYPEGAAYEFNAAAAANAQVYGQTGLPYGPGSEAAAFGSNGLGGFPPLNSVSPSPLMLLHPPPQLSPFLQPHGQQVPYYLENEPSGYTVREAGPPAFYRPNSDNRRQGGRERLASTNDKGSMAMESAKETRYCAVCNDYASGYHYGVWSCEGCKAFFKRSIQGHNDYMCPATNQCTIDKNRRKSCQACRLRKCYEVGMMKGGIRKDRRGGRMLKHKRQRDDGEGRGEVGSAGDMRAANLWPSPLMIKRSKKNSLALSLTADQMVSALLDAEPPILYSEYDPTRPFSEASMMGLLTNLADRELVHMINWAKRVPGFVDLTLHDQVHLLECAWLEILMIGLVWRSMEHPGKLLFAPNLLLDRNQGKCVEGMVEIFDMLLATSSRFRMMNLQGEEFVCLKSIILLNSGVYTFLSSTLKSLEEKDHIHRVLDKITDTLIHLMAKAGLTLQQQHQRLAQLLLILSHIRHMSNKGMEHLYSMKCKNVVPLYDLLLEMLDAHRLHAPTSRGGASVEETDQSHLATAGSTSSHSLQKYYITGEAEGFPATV
# ERa SRC1 inh = blocks coactivator binding to human estrogen receptor alpha | 1.7% of 86,000 active | P03372 | TR-FRET ER-alpha LBD / SRC-1 peptide, estradiol-bound | inhibition, % at 25.6 µM | AID 629; in the data active = inhibition above about 50%
# IL1B NFkB inh = blocks IL-1B driven NFkB nuclear translocation in HUVEC cells | HUVEC IL-1B NFkB p65 nuclear translocation imaging | inhibition, % at 2 µM | 0.43% of 94,000 active | AID 796;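 active = inhibition above about 30% together with a positive call from visual inspection of the well image, limit read from the data; inconclusive = inhibition above a set limit but visual check negative; inactive = inhibition not above a set limit, visual check negative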;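 note: nuclear over cytoplasmic p65 intensity ratio measured by imaging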
# NFkB transloc pot = enhances IL-1B driven NFkB nuclear translocation; HUVEC IL-1B NFkB p65 nuclear translocation imaging; activation, % at 2 µM; 0.3% of 94,000 active; AID 819;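 active = activation above 40%, about the mean plus 3 SD, also judged a hit on visual image review; inconclusive = activation above 40% but not a hit on visual review; inactive = activation not above 40% and no visual hit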;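 note: percent activation is computed from the nuclear over cytoplasmic p65 intensity ratio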
# HUVEC tox IL1B = toxic to HUVEC cells under IL-1B stimulation; HUVEC cell count loss, Hoechst imaging, IL-1B stimulated; cell count reduction, % at 2 µM; 0.41% of 94,000 active;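 active = cell count reduction more than 3 SD above the screen-wide mean, cut at about 70% in these data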
# ERb coact inh = blocks coactivator binding to human estrogen receptor beta. TR-FRET ER-beta LBD / SRC1-Cy5 peptide binding; receptor agonist-loaded with 1 µM estradiol. 1.3% of 86,000 active. inhibition, % at 25.6 µM. AID 633. Q92731;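 active = compounds whose percent inhibition of the receptor-coactivator binding signal exceeds about 50% in the single-dose screen, limit read from the data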
# Numbers stand for hits; n = inactive; u = inconclusive; x = no result shown; ! = not active in a repeat; [ ] = remark or other dose.
SMILES,ERa coact pot,ERa SRC1 inh,IL1B NFkB inh,NFkB transloc pot,HUVEC tox IL1B,ERb coact inh
Cc1nc2cc(-c3ccsc3-n3c(C)ccc3C)[nH]n2c(=O)c1Cl,n,59,n,n,n,64
COc1ccc2c(c1)CC/C(=C\c1ccc(OC)c(Cn3cccn3)c1)C2=O,n,n,n,n,n,n
CSc1ccccc1NC(=O)Nc1ccc(Cl)cc1,n,n,n,n,n,n
Cc1nc(Nc2nc(-c3ccccc3)cc(=O)[nH]2)nc2ccccc12,239,n,n,n,n,n
O=C(Nc1ccccc1C(=O)N1CCN(Cc2ccccc2)CC1)c1ccccn1,n,n,n,n,n,n
COC(=O)Cc1csc(N)n1,n,n,n,n,n,63![fluorescence artefact?]
Cn1c(=O)oc2ccc(C(=O)CSc3nnnn3-c3ccccc3)cc21,284[fluorescence artefact?],n,n,n,n,n
CC1(C)CC(=O)C2=C(C1)N(c1ccc(F)cc1)C(=O)CC2c1ccsc1 (stereo unspecified),n,n,n,n,n,n
O=C(O)C1Nc2c(O)cccc2C2C=CCC12 (stereo unspecified),n,98.7[fluorescence artefact?],x,x,x,99.1[fluorescence artefact?]
O=C(Cc1ccc(Cl)cc1)Nc1ccc(N2CCN(C(=O)c3ccco3)CC2)cc1,n,67[fluorescence artefact?],n,n,n,n
C=CCOc1ccc(Oc2cc(C)nc(SC)n2)nn1,n,n,n,n,n,n
CCOC(=O)/C=C1\SCC(=O)N1CC(=O)c1ccc[nH]1,n,87[fluorescence artefact?],n,u,n,64[fluorescence artefact?]
Cc1ccc2c(c1)c1c3n2CCN(C(=O)C2CC2)C3CCC1 (stereo unspecified),n,n,n,n,n,n
Cc1ccc2nc(SCC(=O)Nc3cccc([N+](=O)[O-])c3)[nH]c2c1,x,x,n,n,n,x
O=C(C1CCCN(S(=O)(=O)c2ccc(F)cc2)C1)N(Cc1cccs1)C1CC1 (stereo unspecified),n,n,x,x,x,n
CCOCCCNS(=O)(=O)c1ccc(OC)c(Cl)c1Cl,n,n,n,n,n,n
C=CCn1c(COc2ccc(F)cc2)nnc1SCC(=O)NC(=O)NCc1ccco1,n,71.2[fluorescence artefact?],x,x,x,n
CC(c1ccccc1)N1CCn2c(nc3cc(NC(=O)c4cccs4)ccc32)C1 (stereo unspecified),n,n,n,n,n,n
CCOC(=O)c1[nH]c(C)c(C(=O)NCc2ccc(C)cc2)c1C,n,n,n,n,n,n
O=C(CSc1nc2c([nH]c3ccccc32)c(=O)n1-c1ccc(F)cc1)NCc1ccco1,n,n,n,n,n,n
O=C(COc1cccc2ccccc12)NNC(=O)C1CCCO1 (stereo unspecified),x,x,n,n,n,x
O=C(O)c1cc(S(=O)(=O)Nc2ccc3oc(=O)sc3c2)ccc1O,n,n,n,n,n,55[fluorescence artefact?]
COc1ccc(OC)c(/C=c2\sc3nc(-c4cccs4)nn3c2=O)c1,n,n,x,x,x,n
CN(C)c1ccc(NC(=O)N2CCOCC2)cc1,n,n,n,n,n,64[fluorescence artefact?]
O=C(Nc1ccon1)c1cc(-c2ccccc2)nc2ccccc12,n,n,72,n,94,n
SMILES,ERa coact pot,ERa SRC1 inh,IL1B NFkB inh,NFkB transloc pot,HUVEC tox IL1B,ERb coact inh
COc1cc(-c2nc(-c3cccc(C)c3)no2)cc(OC)c1OC,n,n,n,n,n,n
CCNc1ccc2noc3c2c1C(=O)c1ccccc1-3,n,n,n,n,n,n
CCC(OC(=O)c1cccs1)C(=O)NCc1ccco1 (stereo unspecified),n,n,n,n,n,n
Cn1cc([N+](=O)[O-])c(C(=O)Nc2ccc(Br)cn2)n1,x,x,n,n,n,x
Cn1c(C(=O)NCCCN2CCCCCC2)cc2c(=O)n(C)c3ccccc3c21,n,53.3[fluorescence artefact?],n,n,n,n
N=c1c(-c2nc3ccccc3[nH]2)cc(C(=O)c2cccs2)nn1-c1ccc(Cl)cc1,n,90[fluorescence artefact?],n,n,n,52
COc1ccc(-c2noc(CCC(=O)N3CCN(c4cccc(C(F)(F)F)c4)CC3)n2)cc1,n,n,n,n,n,50.6
COc1ccc2c(=O)c3c(=O)n(Cc4ccco4)c(C4CCCCC4)nc3oc2c1,n,n,x,x,x,n
